# High-throughput results: PubChem, several laboratories
# MPTP block = mitochondrial permeability transition pore inhibitors, primary screen, biochemical, isolated mouse mitochondria, absorbance | Ca2+ swelling absorbance, 30 min | inhibition, % at 10 µM | hit rate 1.4% among 360,000;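 active = inhibition of 50% or more, scaled per plate between neutral and stimulator controls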
# Mdm2-MdmX inh = inhibitors of human Mdm2-MdmX association, primary screen, cell-based, luminescence, split luciferase, SaOS-2, uHTS | hit rate 3% among 330,000 | Protein Mdm4 (Homo sapiens) + E3 ubiquitin-protein ligase Mdm2 (Homo sapiens), … | SaOS-2 split-luciferase Mdm2/MdmX complementation | inhibition, % at 8 µM;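 active = inhibition of at least 50% at 8 µM in the primary screen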
# Beta apoptosis = inhibitors of cytokine-induced beta cell apoptosis, primary screen, luminescence. protection from apoptosis, % (no concentration beside the values). hit rate 0.8% among 300,000. INS-1E cytokine-induced death, ATP luminescence, 48 h; percent of positive-control rescue, neutral wells zero;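 active = Every replicate reaches about 75%, or at least half do and their mean reaches it too, limit read from the data; inconclusive = At least half of replicates reach the limit but their mean does not; inactive = Under half of replicates reach the limit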;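 also: higher means more ATP so stronger rescue from cytokine killing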
# Calb FLC = C. albicans growth inhibition with fluconazole, primary screen, CaCi-2 strain, Alamar Blue fluorescence; C. albicans CaCi-2 (fluconazole-resistant clinical isolate) + fluconazole, 48 h; growth inhibition, % (test concentration not listed); hit rate 0.57% among 300,000;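 active = growth inhibition above about 58% in most replicates, limit read from the data, passing the limit was not always enough; inconclusive = exactly half the replicates above a set limit; inactive = most replicates below a set limit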;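 also: all wells also contain fluconazole at 8 µg/ml as a sub-toxic cotreatment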
# CSC inhib = cancer stem cell viability inhibitors, primary screen, luminescence; cancer stem cell-like cells viability; inhibition, % at 7.5 µM; hit rate 1.1% among 300,000; AID 2717, 2010; in the data active = inhibition above about 75%; inconclusive = no clear call, values can overlap the other calls; tested in HMLE shEcad cells
# A number is an active result; . = inactive; ? = inconclusive; / = no result shown. An excerpt weighted towards active compounds, which were near 4.8% of everything screened.
SMILES,MPTP block,Mdm2-MdmX inh,Beta apoptosis,Calb FLC,CSC inhib
Cc1ccc(Oc2nc(CN3CCOCC3)nc3sc4c(c23)CCC(C)C4)cc1C (stereo unspecified),.,.,.,.,120
CCCCc1cc(=O)oc2cc(C)cc(OCC(=O)NC(Cc3ccc(Cl)cc3)C(=O)O)c12 (stereo unspecified),.,.,.,.,.
C=C(CC[C@@H](O)C(C)(C)O)[C@H]1CC[C@]2(C)[C@@H]1CCC1[C@@]3(C)CCC(=O)C(C)(C)C3CC[C@]12C (stereo partly specified),.,.,.,/,109.3
O=C(O/N=C1/CCCc2occc21)c1ccc(F)cc1,.,.,.,.,.
CCN(CC(=O)NCc1cccs1)C(=O)c1ccc(NS(=O)(=O)c2cccc([N+](=O)[O-])c2)cc1,.,.,.,.,.
C[C@H]1CN([C@@H](C)CO)S(=O)(=O)c2ccc(Br)cc2O[C@H]1CN(C)C(=O)Cc1ccccn1,.,/,/,/,/
O=C(O)c1ccccc1N=Cc1c(O)n(-c2nccs2)c(=O)c2ccccc12,.,.,.,.,.
CCOC(=O)C1(Cc2ccc(OC)cc2)CCN(S(C)(=O)=O)CC1,.,.,.,.,.
CC(C)CC(=O)Nc1nc(-c2ccc(S(=O)(=O)N3CCOCC3)cc2)cs1,.,.,/,.,/
O=C1C(=O)c2ccccc2C([O-])=C1[n+]1ccccc1,.,.,.,.,/
CC(C)COc1ccc(-c2nnc(-c3ccco3)o2)cc1,.,.,.,.,.
O=C1Nc2cc(C(=O)N3CCc4ccccc4C3)ccc2S/C1=C\c1ccccc1,.,.,.,.,118
COc1ccc(CCC(=O)Nc2ccc(-c3noc(-c4ccc(OC)c(OC)c4)n3)cc2)cc1,.,.,/,.,.
C=CCn1c(O)c2ccc(C(=O)N=NC(=O)COc3ccc(OC)cc3)cc2c1O,.,.,.,.,.
CCCCc1nc(N2CCN(C(=O)c3ccco3)CC2)c(C#N)c2c1CCCC2,.,.,.,.,119
CCCCCCCn1c2c(c(=N)c3c1CCC3)CCCC2,.,/,/,94,/
CCCCCNC(=O)C(C1CC1)n1c(=O)c(-c2ccco2)nc2ccccc21 (stereo unspecified),.,/,/,/,/
CCc1cc[n+](C2=C([O-])c3ccccc3C(=O)/C2=N\S(=O)(=O)c2cccs2)cc1,.,.,105.8,.,.
COc1cccc(C(=O)/C=C/c2ccc(N3CCCCC3)c([N+](=O)[O-])c2)c1,.,.,.,.,86
O=C(COCC(=O)Nc1cccc(C(F)(F)F)c1)Nc1cccc(C(F)(F)F)c1,.,.,.,.,77
Cc1cc(CN(C)C(=O)CC2C(=O)NCCN2Cc2ccc(-c3ccccc3)cc2)on1 (stereo unspecified),.,.,.,.,.
Cc1ccc(S(=O)(=O)/N=C2\C=C(Nc3cccc(C(=O)O)c3)C(=O)c3ccccc32)c(C)c1,.,.,95.3,.,.
CCC(=O)N1c2ccc(S(=O)(=O)CCC(=O)N3CCn4c3nc3ccccc34)cc2CC1C (stereo unspecified),.,.,.,80.6,.
Nc1ccc(N=Nc2ccccc2)c2ccccc12,.,.,.,.,81
CC(=O)Nc1ccc(C2=NNC(=Nc3cccc(S(=O)(=O)N(C)C)c3)SC2)cc1,.,.,96.3,.,.
SMILES,MPTP block,Mdm2-MdmX inh,Beta apoptosis,Calb FLC,CSC inhib
CCOC(=O)CC(/C(C)=N\O)c1ccccc1 (stereo unspecified),.,.,.,99,.
COC(=O)C1=CN(c2cccc(OCc3ccccc3)c2)C(N)=C(C#N)C1c1ccc(-c2ccccc2)cc1 (stereo unspecified),.,/,/,/,/
CC1(C)CCC[C@]2(C)[C@H]3Cc4cc(O)ccc4O[C@]3(C)CC[C@@H]12,.,.,.,/,130
O=C(NCC(F)(F)F)c1csc([C@@H]2O[C@H](CO)[C@H](O)[C@H](O)[C@H]2O)n1,.,/,/,/,/
COc1ccc2c3c(cccc13)C(=O)N(O)C2=O,.,/,.,.,.
CC(C)(C)C(c1nc2ccccc2[nH]1)n1c(-c2cc(Cl)cc(Cl)c2)nc2ccccc21 (stereo unspecified),.,/,/,/,/
COC(=O)c1ccc(COc2ccccc2/C=C(\C#N)C(=O)Nc2c(C)cc(C)cc2C)cc1,.,.,.,?,117.0
COCCCNC(=O)C[C@H]1C[C@H](C(=O)N2CCCCC2)[C@@]2(CCc3ccccc3)c3[nH]c4ccc(Cl)cc4c3CCN2C1=O,.,.,/,/,/
CC(C)c1nc(N2CCN(C(=O)c3ccco3)CC2)c2c3c(sc2n1)CCCC3,.,.,.,89,.
CC(=O)N1c2ccc(Cl)cc2C2C=CCC2C1c1cccc2ccccc12 (stereo unspecified),.,/,.,/,78
Cc1sc(NC(=S)NC(=O)c2ccc(C(C)(C)C)cc2)c(C#N)c1C,.,.,.,.,.
O=C(Nc1ccc(S(=O)(=O)N2CCOCC2)cc1)c1ccc([N+](=O)[O-])s1,.,.,90,/,.
c1ccc(-c2c3ccccc3nc3[nH]c4ccccc4c23)cc1,.,.,.,.,78.6
COc1cccc(CN(C(=O)c2cc3ccccc3oc2=O)C2CC2)c1,.,.,.,89.9,.
CC(=O)O[C@H]1[C@@H](O)[C@H](O)[C@H](Oc2c(O)c(C)c3c4c2[C@@H](C)CC[C@@H]4[C@@H](C)C[C@@H]3C=C(C)C)O[C@H]1C,.,/,/,/,/
NNC(=O)c1cc2c(s1)-c1cc(Cl)ccc1SC2,.,.,.,.,.
c1ccc(C2=Nn3c(nnc3-c3cccs3)SC2)cc1,.,.,/,.,.
Cc1cccn2cc(COc3ccc(-c4ccccc4)cc3)nc12,.,/,/,.,/
Cc1ccc(NS(=O)(=O)c2ccc(NC(=O)C(C)Sc3ccc(Cl)cc3)cc2)c(C)c1 (stereo unspecified),.,.,.,.,77
COc1ccc(C(C(=O)NC2CCCC2)N(C(=O)c2snc(-c3ccc(F)cc3)c2N)c2ccccc2)cc1 (stereo unspecified),.,.,.,?,.
COc1ccc2c(c1)CO[C@]21O[C@H](CCO)C[C@H](O)[C@H]1O,.,/,/,/,/
O=C(O)COc1cnc2ccccc2n1,.,.,.,.,.
COc1ccc(NC(=O)c2cc(-c3ccncc3)nc3ccccc23)c(OC)c1,.,.,.,/,/
O=C(NC(=S)NNC(=O)c1cnccn1)c1ccc(F)cc1,.,.,79,?,.
COC(=O)[C@H](Cc1ccccc1)N(Cc1ccccc1)S(=O)(=O)N(Cc1ccccc1)[C@@H](Cc1ccccc1)C(=O)OC,.,.,119,/,.
SMILES,MPTP block,Mdm2-MdmX inh,Beta apoptosis,Calb FLC,CSC inhib
O=C(NCc1cccnc1)c1ccc(NC(=O)c2cccc([N+](=O)[O-])c2)cc1,.,.,139.6,.,.
C#CCOCCOCCOCCNc1nc(N2CCN(C(=O)CCCCCCCCCCNC(=O)Cn3cc(CCCCCN)nn3)CC2)nc(N2CCN(C(=O)CCCCCCCCCCNC(=O)[C@H]([C@@H](C)CC)n3cc(CCCCN=C(N)N)nn3)CC2)n1,.,.,86.4,/,161.3
CCC(=O)NCc1csc(-c2cccs2)n1,.,.,.,.,.
COc1ccc([C@H]2Oc3cc(O)cc(O)c3C(=O)C2[C@@H]2C(=O)c3c(O)cc(O)cc3O[C@@H]2c2ccc(OC)cc2)cc1 (stereo partly specified),/,.,.,.,142
CC(=O)Nc1ccccc1/C=C/c1ccc2c(C)cc(C)c(O)c2n1,.,.,.,109,.
O=c1cc(N2CCCCC2)c(-c2ccccc2)nn1Cc1cccc(Cl)c1,.,.,/,.,88.3
Nc1nnnn1/N=C/c1cccc(Oc2ccccc2)c1,.,.,.,78,.
Fc1ccccc1COc1ccc(-c2nnn(Cc3ccccc3F)n2)cc1,.,.,.,.,81
COc1cc(CN2C[C@@H](CO)O[C@@H](n3cnc4c(NCc5ccc(F)cc5)ncnc43)C2)cc(OC)c1OC,.,/,/,/,/
CCOC(=O)[C@]12CCCC=C1N(CCc1ccc(OC)c(OC)c1)C(=O)[C@H](CC(=O)N1CCCCC1)C2,.,/,/,/,/
